TDP1 inh: qHTS Assay for Inhibitors of Tyrosyl-DNA Phosphodiesterase (TDP1) | Tyrosyl-DNA phosphodiesterase 1 (Homo sapiens), Q9NUW8 | actives 0.28% (n = 350,000) | Potency, µM (top dose mostly 130 µM), usual class: inhibitors | AID 485290, 2010 | recombinant TDP1, AlphaScreen DNA substrate cleavage; also: nearly all actives have a fitted effect of over 40% in size
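Tdp1 1 nM final; 15 min RT w/ cpd; substrate 15 nM, 5 min; beads 10 ug/ml, 10 min; AlphaScreen read. Neg ctrl: no enzyme.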
VP16 counter: VP16 counterscreen qHTS for inhibitors of ROR gamma transcriptional activity; Drosophila S2 Gal4-VP16 UAS-luciferase, luminescence, 20 h; Potency, µM (highest dose often 53.6 µM), hits mostly inhibitors; actives 3.5% (n = 310,000); AID 2546, 2010;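 also: Gal4-VP16 expression switched on by copper sulfate through the metallothionein promoter; nearly all actives have a fitted effect of over 50% in size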
TDP1 cell CPT: qHTS for Inhibitors of human tyrosyl-DNA phosphodiesterase 1 (TDP1): qHTS in cells in presence of CPT; chicken DT40 Tdp1-/-;hTDP1 cells + 20 nM CPT, ATP luminescence, 48 h; Potency, µM (titrated, usually from 46.2 µM), hits mostly inhibitors; actives 12% (n = 420,000); AID 686979, 2013; also: nearly all actives have a fitted effect of over 55% in size
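Cell growth measured by CellTiter-Glo luminescence after a minimum 48 h, 37 C compound exposure with 20 nM CPT in Tdp1-knockout DT40 cells stably expressing hTDP1, seeded 400/well; qHTS titration format.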
TDP1 cell noCPT: qHTS for Inhibitors of human tyrosyl-DNA phosphodiesterase 1 (TDP1): qHTS in cells in absence of CPT; Potency, µM (doses to about 46.2 µM), hits mostly inhibitors; DT40 Tdp1-/- hTDP1 cells, no CPT, ATP luminescence, 48 h; AID 686978, 2013; actives 15% (n = 420,000); also: nearly all actives have a fitted effect of over 55% in size
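Stably hTDP1-transfected Tdp1-null chicken DT40 cells were treated with library compounds minus camptothecin and grown for at least 48 hr at 37 °C, after which cellular ATP was quantified by luminescence.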
RORg inh: qHTS for inhibitors of ROR gamma transcriptional activity; Nuclear receptor ROR-gamma (Mus musculus), P51450; Potency, µM (doses to about 53.6 µM), most hits filed as inhibitors; actives 5.4% (n = 310,000); Drosophila S2 Gal4-RORgamma UAS-luciferase reporter, 20 h; AID 2551, 2010; also: nearly all actives have a fitted effect of over 60% in size
Target sequence (P51450 whole entry, looked up, the tested form may be a part): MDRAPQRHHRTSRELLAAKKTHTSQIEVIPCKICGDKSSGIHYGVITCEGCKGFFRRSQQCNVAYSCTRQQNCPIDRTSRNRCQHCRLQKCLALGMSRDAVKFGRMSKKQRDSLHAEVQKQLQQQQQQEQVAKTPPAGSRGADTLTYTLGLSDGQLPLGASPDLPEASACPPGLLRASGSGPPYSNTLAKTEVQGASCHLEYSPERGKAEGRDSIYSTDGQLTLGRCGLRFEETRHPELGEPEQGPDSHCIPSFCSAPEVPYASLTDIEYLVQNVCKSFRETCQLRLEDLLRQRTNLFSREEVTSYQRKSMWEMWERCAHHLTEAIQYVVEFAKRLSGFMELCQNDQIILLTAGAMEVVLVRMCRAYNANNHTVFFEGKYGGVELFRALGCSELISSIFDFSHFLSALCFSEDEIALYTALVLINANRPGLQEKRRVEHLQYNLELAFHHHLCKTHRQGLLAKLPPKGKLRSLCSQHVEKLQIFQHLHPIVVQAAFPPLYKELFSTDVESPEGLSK
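Stable Schneider cell line, Gal4 DNA-binding domain fused to ROR gamma, UAS-luciferase. Cmpd 1 hr RT → CuSO4 700 uM final → 20 hr RT → luciferase reagent 10 min → luminescence.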
Large screens that a line does not name were inactive. Most compounds without a hit are left out; they make up all but 19% or so of the library. Calls follow the shape of the dose curve; as a rule, active = well fitted curve in the direction sought with a large enough effect; inconclusive = small, poorly fitted or top-dose-only effect, or another doubt; inactive = no such curve, though single readings can be large; an effect the other way counts as inactive or inconclusive.

O=[N+]([O-])c1ccc(C(O)C23CN4CN(CN(C4)C2)C3)cc1 (centres undefined)	TDP1 cell CPT inconclusive
Cc1cc(C)n2nc(C(=O)NCC(=O)Nc3ccc(F)c(F)c3)nc2n1	none (no result: VP16 counter, RORg inh)
CCOC(=O)c1c(-c2ccccc2)csc1NC(=O)c1cc(-c2ccc(Br)cc2)on1	none (no result: VP16 counter, RORg inh)
COc1ccc(-c2oc3c(OC)c(OC)c(OC)c(O)c3c(=O)c2OC)cc1OC	VP16 counter inconclusive, TDP1 cell CPT inconclusive, TDP1 cell noCPT 21µM, RORg inh 11µM
Cc1ccc(C)c(N(C(=O)Cn2nnc(-c3cccs3)n2)C(C(=O)NC2CC2)c2ccc(C)o2)c1 (centres undefined)	TDP1 cell CPT inconclusive, TDP1 cell noCPT 11µM
CCOC(=O)c1sc(N/N=C/c2cccc(C)c2)nc1C	VP16 counter inconclusive, TDP1 cell CPT inconclusive, TDP1 cell noCPT inconclusive, RORg inh 7.9µM
O=C(c1ccc(=O)oc1)N1CCCc2ccccc21	TDP1 inh 18µM, TDP1 cell CPT inconclusive, TDP1 cell noCPT 16µM
O=C(O)C[C@]1(C(=O)Nc2ccc(F)cc2)CC(/C=C/c2ccccc2)=NO1	none (no result: TDP1 inh)
C=CCn1c(C)cc(C(=O)CSc2nc3ccccc3o2)c1C	VP16 counter inconclusive, TDP1 cell CPT 16µM, TDP1 cell noCPT inconclusive
O=C(Nc1ccc(Cl)cc1)c1cnn2c1NC(c1ccccc1)=CC2c1ccccc1 (centres undefined)	TDP1 cell CPT inconclusive, TDP1 cell noCPT inconclusive (no result: VP16 counter, RORg inh)
O=C(O)Cc1sc(NCCc2ccccc2)nc1-c1ccc(F)cc1	none
N#C/C(=C\Nc1ccccc1SC(F)(F)F)c1nc(-c2ccc(F)cc2)cs1	none
COC(=O)C1[C@H]2SC(C)(C)C(C(=O)OC)N2C(=O)N1Cc1ccccc1 (some centres undefined)	none (no result: TDP1 inh, VP16 counter, RORg inh)
COc1ccc(S(=O)(=O)Nc2ccc(Cl)cn2)c(C)c1C	none
COC(=O)CN1C(C(=O)c2ccccc2)=C(OC(=O)c2ccccc2)c2ccccc2S1(=O)=O	TDP1 cell CPT 16µM, TDP1 cell noCPT 26µM (no result: VP16 counter, RORg inh)
CC(C)(C)Cc1c(-c2ccc(C#N)cc2)nc2ccc(Cl)cn12	TDP1 cell CPT inconclusive, TDP1 cell noCPT 16µM (no result: TDP1 inh, VP16 counter, RORg inh)
CCC(C)(C)NC(=O)C(c1ccc(C)cc1)N(Cc1ccco1)C(=O)Cn1nnc2ccccc21 (centres undefined)	VP16 counter inconclusive
O=C(CN1C(=O)c2ccccc2C1=O)Nc1nc(-c2cccc([N+](=O)[O-])c2)cs1	none (no result: TDP1 cell CPT, TDP1 cell noCPT)
CC(=O)c1cccc(NC(=O)CO/N=C2/CCCc3nonc32)c1	none
Cc1noc(C)c1COc1ccc(C(=O)OCC(=O)Nc2ccc3c(c2)OCO3)cc1	none
COc1cc(CNCCSc2nnnn2C)cc(Br)c1OCc1ccccc1F	TDP1 cell noCPT inconclusive
O=C(N/N=C/c1cccc2nccnc12)c1ccncc1	TDP1 cell CPT inconclusive, TDP1 cell noCPT inconclusive, RORg inh inconclusive
N=C1/C(=C/c2ccc(-c3cccc(C(=O)O)c3)o2)C(=O)N=C2SC=C(c3ccccc3)N12	TDP1 inh 35µM, TDP1 cell CPT inconclusive
CC(C)COP(=O)(OCC(C)C)C(Nc1ccccc1)c1ccc(F)cc1 (centres undefined)	TDP1 cell CPT inconclusive, TDP1 cell noCPT inconclusive, RORg inh inconclusive
Cc1cccc(-n2ccnc2SCC(=O)N2CCCc3ccccc32)c1C	TDP1 cell CPT 18.4µM, TDP1 cell noCPT 20.6µM
CCOC(=O)c1c(NC(=O)c2ccc(S(=O)(=O)N3CCOCC3)cc2)sc2c1CCN(C)C2	VP16 counter inconclusive, TDP1 cell noCPT inconclusive
C=CCNc1nc(N2CCCC2)nc2ccccc12	TDP1 cell CPT 16µM, TDP1 cell noCPT 16µM
Cc1ccc(-c2nnn(CC(=O)N(CC(=O)NC3CCCCC3)c3ccc(F)c(Cl)c3)n2)o1	VP16 counter inconclusive, TDP1 cell CPT 13µM, TDP1 cell noCPT 21µM, RORg inh inconclusive
O=C(NC(=S)NCC1CCCO1)c1ccco1 (centres undefined)	none
Cc1cc(SCNC(=O)c2ccccc2)nc(C(C)C)n1	VP16 counter inconclusive, RORg inh 13µM
Cc1nc(/C(N)=N/OC(=O)c2ccc(Cl)cc2)c(C(F)(F)F)o1	TDP1 cell CPT inconclusive
Cc1ccc(NC(=O)Cn2c(=O)n(CCCCC(=O)NCc3ccco3)c(=O)c3ccccc32)cc1	TDP1 cell CPT inconclusive, TDP1 cell noCPT 15µM
CCCC(=O)N(C1CC(C)C(C#N)(C#N)C1(C#N)C#N)N(C)C (centres undefined)	TDP1 cell CPT 1.3µM, TDP1 cell noCPT 2.3µM (no result: TDP1 inh)
COc1ccc(/C=C/CN2CCC(Oc3ccc(C(=O)N4CCCCC4)cc3)CC2)cc1	TDP1 cell CPT inconclusive, TDP1 cell noCPT 14.6µM
CCc1cc(=O)oc2cc(C)cc(OCC(=O)N3CCC(C(=O)NC(C)C)(c4ccccc4)CC3)c12	TDP1 cell CPT 23µM, TDP1 cell noCPT 21µM
CNC(=O)c1ccc(NC(=O)CC23CC4CC(CC(C4)C2)C3)cc1	TDP1 cell noCPT inconclusive (no result: TDP1 inh)
O=C(c1ccco1)N1CCN(c2nc3ccsc3c(=O)s2)CC1	TDP1 cell CPT inconclusive, TDP1 cell noCPT inconclusive
CCSc1nnc(SCC(=O)N2CCN(C(=O)c3ccco3)CC2)s1	none
COc1ccc(OC)c(NC(=O)c2cc(-c3ccc(Cl)s3)nc3ccccc23)c1	TDP1 cell noCPT 15µM (no result: VP16 counter, RORg inh)
CCO[C@H]1OC(C(=O)N2CCN(Cc3ccccc3)CC2)=C[C@@H](c2ccc(C(F)(F)F)cc2)[C@@H]1CCCO	TDP1 cell CPT 21µM, TDP1 cell noCPT 15µM, RORg inh inconclusive
Cc1cc(SCC(=O)NCCC2=CCCCC2)nc2ccccc12	VP16 counter 6.3µM, TDP1 cell CPT inconclusive, TDP1 cell noCPT inconclusive, RORg inh inconclusive
COc1ccccc1-c1oc2ccccc2c1C#CC1(O)CCCCC1	TDP1 cell noCPT inconclusive (no result: VP16 counter, RORg inh)
CCN1C(=NCc2ccco2)N[C@@H](c2cccc(C(F)(F)F)c2)C(C(=O)OC)=C1C	TDP1 cell CPT 16µM, TDP1 cell noCPT inconclusive
COc1cc(/C=C2\CCc3c2nc2ccccc2c3C(=O)O)cc(OC)c1OC	VP16 counter inconclusive, RORg inh 10µM (no result: TDP1 inh)
O=C(c1ccncc1)N1N=C(C2CC2)CC1(O)C(F)(F)F (centres undefined)	TDP1 cell CPT 3.7µM, TDP1 cell noCPT 5.2µM, RORg inh 11µM (no result: TDP1 inh)
O=C(NNc1ncnc2c1cnn2-c1cccc(Cl)c1)c1ccco1	VP16 counter 7.1µM, RORg inh 5µM
Cc1ccc(S(=O)(=O)NCC(=O)OCC(=O)c2ccc(Br)s2)cc1	none
